{
  "source": "PubChem BioAssay (EPA / NIEHS)",
  "note": "Where “and” joins values, the source holds several entries; their conditions need not be identical. Equal entries are not always repeated. Calls of active or inactive are those of the source. The calls were made as follows: active = hit-call score of the fitted dose curve at least 0.9, where 1 is the maximum; inactive = score below 0.9.",
  "data": [
    {"read-out": "Interleukin-1 alpha (IL1a), IL1A (gene 3552)", "experiment": "BSK_LPS_IL1a: BioMAP Diversity Plus: LPS Assay for Interleukin-1 alpha (IL1a) Biomarker Activity (AID 2283080)", "conditions": "primary human HUVEC with PBMC; actives raise or lower the signal", "procedure": "BSK_LPS is a cell-based, multiplexed-readout assay that uses umbilical vein endothelium and peripheral blood mononuclear cells, a human vascular primary cell co-culture, with measurements taken at 24 hours after chemical dosing in a 96-well plate.BSK_LPS_IL1a is an assay component measured in the BSK_LPS assay. It measures IL-a antibody related to regulation of gene expression using ELISA technology.Data from the assay component BSK_LPS_IL1a was analyzed into 1 assay endpoint. This assay endpoint, BSK_LPS_IL1a, was analyzed with bidirectional fitting relative to DMSO as the negative control and baseline of activity. Using a type of binding reporter, gain or loss-of-signal activity can be used to understand changes in the signaling as they relate to the gene IL1A. Furthermore, this assay endpoint can be referred to as a primary readout, because this assay has produced multiple assay endpoints where this one serves a signaling function. To generalize the intended target to other relatable targets, this assay endpoint is annotated to the cytokine intended target family, where the subfamily is interleukins.\nThe levels of cell surface (or secreted, indicated by the prefix \"s\") biomarker endpoints were measured by ELISA. Overt cytotoxicity to cells in confluent adherent cultures (all systems other than the BT system) was assessed by measuring total protein levels using sulforhodamine B (SRB) staining in parallel cultures at the time of biomarker measurements, indicated as SRB endpoints. For proliferation assays for adherent cell types, individual cell types are cultured at sub-confluence and relative cell numbers quantified by SRB staining at time points optimized for each system (48 h: 3C and CASM3C systems; 72 h: BT and HDF3CGF systems; 96 h: SAg system). SRB was performed by staining cells with 0.1% SRB after fixation with 10% TCA and reading wells at 560 nm.Viability and proliferation of PBMC (T cells) was quantified by Alamar Blue reduction for the SAg and BT systems. For PBMC viability (referred to as PBMC Cytotoxicity within the assay endpoint names), cells were plated (75,000/well in a 96-well plate) and then chemical samples added for 1 h before addition of activators, SEB and TSST-1 (20 ng/mL final concentration each). Cells were incubated for 90 h. Then, Alamar Blue (20 uL/well) (Invitrogen, Cat DAL1100) was added for 6 h, and the plates were read with a fluorescence microplate reader at 546/580 nm (excitation/emission). For PBMC proliferation, cells were plated and activated as above but incubated for only 16 h prior to addition of Alamar Blue. Plates were read after 6 h.", "values": [
      {"smiles": "C=CCC1=C(C)[C@@H](OC(=O)[C@@H]2[C@@H](C=C(C)C)C2(C)C)CC1=O", "AC50": "32.3 µM (active)"},
      {"smiles": "N#CC(CCc1ccc(Cl)cc1)(Cn1cncn1)c1ccccc1", "note": "(stereo not given)", "outcome": "inactive"},
      {"smiles": "CCOC(=O)CC(SP(=S)(OC)OC)C(=O)OCC", "note": "(stereo not given)", "outcome": "inactive"},
      {"smiles": "COP(=S)(OC)Oc1nc(Cl)c(Cl)cc1Cl", "AC50": "27 µM (active)"},
      {"smiles": "COC(=O)C(C)Oc1ccc(Oc2ccc(Cl)cc2Cl)cc1", "note": "(stereo not given)", "outcome": "inactive"},
      {"smiles": "COc1ccc(C(c2ccc(OC)cc2)C(Cl)(Cl)Cl)cc1", "AC50": "32.5 µM (active)"},
      {"smiles": "CCNc1nc(Cl)nc(NC(C)C)n1", "outcome": "inactive"},
      {"smiles": "COc1nc(C)nc(NC(=O)NS(=O)(=O)c2ccccc2CCC(F)(F)F)n1", "outcome": "inactive"},
      {"smiles": "CON(C)C(=O)Nc1ccc(Cl)c(Cl)c1", "outcome": "inactive"},
      {"smiles": "COc1nc(NC(C)C)nc(NC(C)C)n1", "outcome": "inactive"},
      {"smiles": "CS/C(C)=N/OC(=O)N(C)SN(C)C(=O)O/N=C(\\C)SC", "AC50": "15.6 µM (active)"},
      {"smiles": "C#CCOS(=O)OC1CCCCC1Oc1ccc(C(C)(C)C)cc1", "note": "(stereo not given)", "AC50": "16.4 µM (active)"},
      {"smiles": "Cc1ccc(-c2c(Cl)nc(C#N)n2S(=O)(=O)N(C)C)cc1", "outcome": "inactive"},
      {"smiles": "C=CCC1=C(C)C(OC(=O)C2C(C=C(C)C)C2(C)C)CC1=O", "note": "(stereo not given)", "AC50": "34.3 µM (active) [middle of 4 runs]"},
      {"smiles": "CC(C)Oc1cc(-n2nc(C(C)(C)C)oc2=O)c(Cl)cc1Cl", "AC50": "32.7 µM (active)"},
      {"smiles": "CCON=C(CC)C1=C(O)CC(c2c(C)cc(C)cc2C)CC1=O", "note": "(stereo not given)", "outcome": "inactive"},
      {"smiles": "CCOC(=O)C(Cl)Cc1cc(-n2nc(C)n(C(F)F)c2=O)c(F)cc1Cl", "note": "(stereo not given)", "outcome": "inactive"},
      {"smiles": "CC(C)(C)c1ccc(CSc2cnn(C(C)(C)C)c(=O)c2Cl)cc1", "AC50": "20 µM (active)"},
      {"smiles": "O=C(O)c1nc(Cl)ccc1Cl", "outcome": "inactive"},
      {"smiles": "CCc1nn(C)c(C(=O)NCc2ccc(C(C)(C)C)cc2)c1Cl", "AC50": "33 µM (active)"},
      {"smiles": "OC(c1ccc(Cl)cc1)(c1cncnc1)c1ccccc1Cl", "note": "(stereo not given)", "outcome": "inactive"},
      {"smiles": "CCOP(=S)(OCC)SCn1c(=O)oc2cc(Cl)ccc21", "outcome": "inactive"},
      {"smiles": "COC(=O)c1ccccc1C(=O)OC", "outcome": "inactive"},
      {"smiles": "CO/C=C(/C(=O)OC)c1ccccc1Oc1cc(Oc2ccccc2C#N)ncn1", "outcome": "inactive"},
      {"smiles": "CC(C)C1(C)N=C(c2nc3ccccc3cc2C(=O)O)NC1=O", "note": "(stereo not given)", "outcome": "inactive"},
      {"smiles": "CCCCOC(=O)c1ccccc1C(=O)OCCCC", "outcome": "inactive"},
      {"smiles": "Fc1ccc(Oc2ccnc3cc(Cl)cc(Cl)c23)cc1", "AC50": "14.6 µM (active)"},
      {"smiles": "COP(N)(=O)SC", "note": "(stereo not given)", "outcome": "inactive"},
      {"smiles": "Cc1c(F)c(F)c(COC(=O)C2C(/C=C(\\Cl)C(F)(F)F)C2(C)C)c(F)c1F", "note": "(stereo not given)", "AC50": "0.3 µM (active)"},
      {"smiles": "CCCCNC(=O)OCC#CI", "AC50": "23.2 µM (active) and 13 µM (active)"},
      {"smiles": "CN(C)C(=S)SSC(=S)N(C)C", "AC50": "16.1 µM (active)"},
      {"smiles": "CCCCNC(=O)n1c(NC(=O)OC)nc2ccccc21", "outcome": "inactive"},
      {"smiles": "Oc1ccccc1-c1ccccc1", "outcome": "inactive"},
      {"smiles": "CCCC1COC(Cn2cncn2)(c2ccc(Cl)cc2Cl)O1", "note": "(stereo not given)", "outcome": "inactive"},
      {"smiles": "COC(=O)C=C(C)OP(=O)(OC)OC", "outcome": "inactive"},
      {"smiles": "CC(Oc1ccc(Cl)cc1Cl)C(=O)O", "note": "(stereo not given)", "outcome": "inactive"},
      {"smiles": "CCCCC(CC)COC(=O)c1ccccc1C(=O)OCC(CC)CCCC", "note": "(stereo not given)", "outcome": "inactive"},
      {"smiles": "CCOc1cc(Oc2ccc(C(F)(F)F)cc2Cl)ccc1[N+](=O)[O-]", "outcome": "inactive"},
      {"smiles": "COc1nc(C)nc(NC(=O)NS(=O)(=O)c2ccccc2Cl)n1", "outcome": "inactive"},
      {"smiles": "COc1cnc(OC)n2nc(NS(=O)(=O)c3c(OCC(F)F)cccc3C(F)(F)F)nc12", "outcome": "inactive"}
    ]}
  ]
}
